# In the supplement of paper PMC3334620:
# In all, about 33,000 sequences were measured (“E-score (-0.5 to 0.5)”: median about -0.017, highest 2% from about 0.3 on). Shown is part of a subset that was picked to be rich in the highest values.
# Molecular target: T1, Sut1 (UniProt P53032)
# T1 sequence: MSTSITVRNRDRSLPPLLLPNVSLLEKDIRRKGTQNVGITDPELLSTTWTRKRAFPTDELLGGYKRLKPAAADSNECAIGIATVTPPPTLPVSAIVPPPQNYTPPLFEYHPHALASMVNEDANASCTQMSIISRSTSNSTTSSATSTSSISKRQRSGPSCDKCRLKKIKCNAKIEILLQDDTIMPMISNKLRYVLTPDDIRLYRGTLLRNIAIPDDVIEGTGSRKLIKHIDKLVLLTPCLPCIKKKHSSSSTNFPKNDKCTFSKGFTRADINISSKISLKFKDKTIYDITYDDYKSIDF
# Test: PBM E-score (8-mer binding enrichment) (E-score (-0.5 to 0.5)); higher = stronger / more preferred TF binding
# Conditions: protein concentration: 200 nM; construct: GST-full length
# Procedure: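 Universal 'all 10-mer' protein binding microarrays (Agilent AMADID 015681) probed with GST-tagged S. cerevisiae TFs (full-length or DBD) made by in vitro transcription/translation (PURExpress), about 100-200 nM. Bound TF was detected with fluorescent anti-GST. Each ungapped 8-mer (which stands for itself and its reverse complement) is scored by the PBM enrichment score (E-score), a modified Wilcoxon-Mann-Whitney statistic from -0.5 to +0.5, computed with the Universal PBM Analysis Suite. Scale: above 0.35 generally sequence-specific binding.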
row,Sequence,PBM E-score
1,CTTCCGTA,0.181
2,AAATCGGG,0.0832
3,GATGGTGC,-0.409
4,CACCGAAA,0.137
5,AGAGAGCG,-0.0777
6,CTAAACTC,0.225
7,CCCCGGCA,0.0139
8,ATCGGACG,0.0416
9,AAATAAAG,0.224
10,GTTCCAGA,-0.0427
11,CGCCCGAA,-0.101
12,ACTCCGCC,0.438
13,CTTCCGGC,0.0877
14,ACCTCTAG,-0.0682
15,CTGCGGAA,-0.0948
16,AGCCCCAA,-0.358
17,GTGATAAA,0.0786
18,CTCTCCCC,-0.259
19,ATGCCGGA,0.325
20,GGTTATGA,-0.00868
21,CACTAAGG,-0.146
22,CCTCCGCG,-0.0947
23,AATCGGTG,0.0417
24,AGTTCGGG,0.0543
25,ATTGTCCC,-0.108
26,GAGTCCGA,0.476

row,Sequence,PBM E-score
1,GGTCGAAA,-0.14
2,CGGAGCTC,0.414
3,GCCACTCA,-0.126
4,CTTCCGGA,0.347
5,ATAATTAG,0.235
6,TAGTTATA,0.318
7,CAATATCA,0.188
8,AACGTCTT,-0.113
9,TGATAAAA,0.283
10,CATACGGG,-0.186
11,GTAACGGA,0.329
12,CAGTCCGA,0.411
13,GAATTGTA,0.128
14,ACAAGAAA,0.218
15,CTATAAAA,0.183
16,CCGGTCAG,-0.0559
17,GAACTTTA,0.145
18,ATTCGGCG,-0.0582
19,CACACGGA,0.12
20,AATTAATT,0.206
21,TCAGGAGA,0.0262
22,CAGTTGTA,0.00162
23,ACTAGGCC,-0.243
24,CACAACCA,0.0851
25,ACACTAGA,0.0902
26,ATCTCCAG,-0.0734

row,Sequence,PBM E-score
1,AGACCGCA,-0.0648
2,AATCGGAC,0.338
3,CATAATTC,0.0494
4,CGACCGGA,0.191
5,AGCTCAAG,-0.092
6,CCCCGAAA,0.301
7,AGACTTGA,0.0388
8,ACTCCGAC,0.489
9,CTATCGGC,-0.13
10,CACGGAGC,0.354
11,AACTATCT,0.0634
12,CTCCGTTA,0.335
13,GAACCAGA,-0.185
14,AATATAGC,0.0924
15,CTTTCGTA,0.0877
16,CATATGCG,-0.0808
17,AAAACTCT,0.0523
18,TATAACAA,0.319
19,ATATAACA,0.309
20,TTCGCAAA,0.303
21,ACGGACCG,-0.0134
22,GGAAAATA,0.226
23,CGGAATTC,0.323
24,AGTAACTC,0.115
25,AATAGGCC,0.0314
26,GACTGGGC,-0.0754

row,Sequence,PBM E-score
1,ACTCGGAC,0.411
2,ATTTCAAA,0.219
3,ATTAAATC,0.191
4,AAAAAATA,0.242
5,ACATTAAA,0.259
6,AGCATACA,0.187
7,ATCTTTCG,-0.00103
8,CGGCGTAG,-0.176
9,AGCTCGGA,0.336
10,CCTGATTC,-0.00501
11,ATTACTGA,0.037
12,AACGGAAT,0.294
13,CACGTGCC,-0.186
14,ACGGAAAT,0.344
15,CTGCCCAG,-0.222
16,ACACAGAT,0.00624
17,ACCACTCT,-0.157
18,CGATACTA,0.193
19,GGGACATA,-0.0931
20,AGCGCCCT,-0.128
21,AAAATTAT,0.351
22,AAATGATT,0.311
23,AAAGTATA,0.214
24,CCCCGGAG,0.454
25,CCGGACTC,0.476
26,AGTCGGAG,0.316

row,Sequence,PBM E-score
1,CACCGGGA,-0.0737
2,CAAACTCG,-0.013
3,GTCTCCAA,-0.0301
4,AGATATTA,0.211
5,GCCGGAGA,0.316
6,CTTACTAC,0.0954
7,CGTTCGGC,-0.0654
8,AGGGGATC,-0.134
9,ATGCCGGG,-0.0609
10,AACACCGG,0.301
11,CAATTTCA,0.00344
12,GAGTCGGC,0.00136
13,ACTCGGTG,-0.0621
14,CGGACCTC,0.411
15,AACTAAAA,0.31
16,TGTGTAAA,0.194
17,CTACACCC,-0.286
18,CGTACTAC,0.0559
19,CCGAAAAA,0.352
20,AGAGTAAG,0.016
21,CTCAGGAC,-0.127
22,CTCTGGTC,-0.00832
23,ACGGAGAT,0.435
24,CATAAATA,0.168
25,CTTAAAGC,-0.0652
26,AGCGGTAT,0.0737

row,Sequence,PBM E-score
1,CATTCCGA,0.25
2,ACTTCGGC,0.14
3,ACTTATAG,0.0142
4,AGACGGAG,0.322
5,GATCCGTA,-0.02
6,CTCTCCGC,0.18
7,GATGAAGC,-0.0232
8,ATACTCCC,0.108
9,CTGAGATC,-0.209
10,CGATTCTA,-0.0107
11,GTAATTCA,0.182
12,CTCCGGGC,0.391
13,CCGGCCGA,0.0979
14,GTAAAATA,0.145
15,GCTCCGCA,0.227
16,CCTGTTTC,-0.0625
17,CATCCGGA,0.292
18,AGCCACCG,-0.122
19,GCCGGTAA,0.121
20,CGGAGAGA,0.317
21,GCCTGGCA,-0.3
22,GACCTTCC,0.0118
23,GCGTCCGA,-0.09
24,AACTAACT,0.175
25,CACCTTGC,0.00165
26,CGGTCGGA,0.211

row,Sequence,PBM E-score
1,ATCCGGAG,0.414
2,AATAGCTG,0.0185
3,CTAACGGC,0.0477
4,AAATCCGG,0.36
5,GGATAGCC,0.0369
6,GTGACGAA,-0.0161
7,GTGGCAGA,-0.253
8,CTGGATTA,0.0735
9,CCGGAAAA,0.37
10,TCTCAGAA,-0.12
11,CAAGCCAA,-0.059
12,GGTTCGGA,0.423
13,GCCGGCGA,0.0246
14,GCGACTCC,0.119
15,ATGGTGTC,-0.14
16,CACTCTGA,-0.165
17,GGAAATAA,0.24
18,CGTTCGGA,0.385
19,CAACCGGA,0.338
20,TGTCGGAA,0.218
21,ACTCCACT,-0.144
22,GTCCGCGA,0.347
23,AATAATGT,0.235
24,AAACAAAG,0.322
25,GCTTTGAA,-0.00621
26,ACGTCCGG,0.101

row,Sequence,PBM E-score
1,AACCAGCT,-0.0518
2,TCCCCGAA,0.228
3,TCTCTAAA,0.107
4,AATCACGT,-0.0474
5,GCTACTCC,0.3
6,AGAAGCCC,0.167
7,ACTCATAC,0.0873
8,CATTCTCC,0.118
9,ATTGTATG,0.175
10,AGAGTCCC,-0.0834
11,GAAATTAA,0.333
12,GCACCGGC,-0.0791
13,GGTTCGAA,0.14
14,CTCTCGGC,-0.0324
15,CACCGGTG,0.0775
16,ACCCAGAC,-0.0554
17,GTTTCCGA,0.332
18,ATTGTATA,0.311
19,TACACTCA,0.0601
20,TCACTTCA,-0.0869
21,AATTATAT,0.212
22,ATATAAGC,0.0532
23,AGTCCTGC,-0.19
24,CTCACAGC,-0.051
25,CAATTTAA,0.317
26,GAGCTACA,-0.127

row,Sequence,PBM E-score
1,ATCCGAAC,0.213
2,AAACAAAC,0.165
3,CTCCGCTC,0.295
4,AGACCGGA,0.277
5,GCGGAAAA,0.174
6,ATGCATAC,-0.0233
7,CACAAATA,0.13
8,AATAAGTC,0.0835
9,GAGTTGTA,0.317
10,GCTCGGCC,-0.204
11,AGCAGGTC,-0.176
12,GATATATA,0.247
13,AGTGTAGC,-0.123
14,ACGGACCT,0.339
15,CCTTCGGA,0.32
16,GGATCGGA,0.277
17,AAGCCTAG,-0.183
18,ACGTATTC,-0.0472
19,CCAGGGTC,-0.265
20,CTGGAGTA,0.0562
